Measurements taken from PubChem BioAssay (Tox21).
Results filed as inconclusive are left out. A call without a number means that no potency is given here. A number with no mark means an inactive call. Activity calls are given as the source filed them. Unless noted, the call rests on the fitted dose curve; in most records, active means well fitted curve in the direction sought with a large enough effect in the repeat runs; inconclusive means weak or mixed curves; inactive means no such curve, though single readings can be large; an effect the other way counts as inactive or inconclusive.

Key:
[1] = target: Luciferin 4-monooxygenase (Photinus pyralis) (UniProt P08659); test: qHTS assay to identify small molecule inhibitors of firefly luciferase (AID 1224835); further: nearly all actives have a fitted effect of over 25% in size; further: potency means the concentration at half of the fitted maximal effect; on activity change, negative = inhibition: series mostly up to about 120 µM
Summary of the method: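 Quantitative HTS format; KM concentrations of both substrates. Purified P. pyralis FLuc activity quantified from luminescence images.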

[2] = qHTS assay to identify small molecule agonists of the constitutive androstane receptor (CAR) signaling pathway - cell viability counter screen (AID 1224836); further: series mostly up to about 92 µM; nearly all actives have a fitted effect of over 45% in size
Summary of the method: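 Compound titrations (15 concentrations) went onto HepG2-CYP2B6-hCAR cells 4 h after seeding, alongside PK11195 at a final 0.75 uM; a 23 h, 37 C/5% CO2 incubation preceded CellTiter-Fluor viability measurement.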

[3] = qHTS assay to identify small molecule antagonists of the constitutive androstane receptor (CAR) signaling pathway - cell viability counter screen (AID 1224837); further: series mostly up to about 92 µM; nearly all actives have a fitted effect of over 45% in size
Summary of the method: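 CITCO at 50 nM final was added alongside compounds (15 concentrations) to double-stable hCAR/CYP2B6-2.2kb HepG2 cells. Following 23 hr at 37 C, cell viability was quantified by CellTiter-Fluor fluorescence intensity.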

[4] = target: Nuclear receptor subfamily 1 group I member 3 (Homo sapiens) (UniProt Q14994); test: qHTS assay to identify small molecule antagonists of the constitutive androstane receptor (CAR) signaling pathway (AID 1224838); further: nearly all actives have a fitted effect of over 40% in size; further: potency means the concentration at half of the fitted maximal effect
Summary of the method: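 Inhibition of CITCO-driven (50 nM final) CYP2B6 reporter expression is measured in HepG2 cells stably carrying hCAR. Fifteen compound concentrations are applied for 24 h at 37 C, followed by luciferase luminescence.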

[5] = target: Nuclear receptor subfamily 1 group I member 3 (Homo sapiens) (UniProt Q14994); test: qHTS assay to identify small molecule agonists of the constitutive androstane receptor (CAR) signaling pathway (AID 1224839); further: nearly all actives have a fitted effect of over 15% in size; further: potency means the concentration at half of the fitted maximal effect; on activation: series mostly up to about 92 µM
Summary of the method: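 In this screen, CAR-driven CYP2B6 promoter activity is measured by luminescence in HepG2-CYP2B6-hCAR cells after 24 h with test compounds and 0.75 uM PK11195 (final concentration).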

[6] = qHTS assay to identify small molecule antagonists of the estrogen related receptor signaling pathway with the pleiotropic PPARgamma coactivator (PGC) from Tox21 10K library - cell viability counter screen (AID 1224840; active means well fitted cell-killing curve with a large enough effect in the repeat runs, not every such curve was filed as active; further: nearly all actives have a fitted effect of over 40% in size)
Summary of the method: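 Readout: fluorescence intensity from CellTiter-Fluor after 30 min at 37 C/5% CO2. Preceded by 17.5 h treatment of PGC/ERR cells with DMSO-dissolved compounds, added 6 h post-seeding.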

[7] = target: Thyrotropin receptor (Homo sapiens) (UniProt P16473); test: qHTS assay to identify small molecule agonists of the thyroid stimulating hormone receptor (TSHR) signaling pathway (AID 1224843; calls by dose curve; further: nearly all actives have a fitted effect of over 45% in size; further: potency means the concentration at half of the fitted maximal effect)
Summary of the method: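 Using 15 concentrations per compound in triplicate, cAMP production was monitored in TSHR-HEK293 cells after 30 min compound incubation at RT; HTRF reagents followed, with fluorescence intensity recorded after 1 h.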

[8] = qHTS assay to identify small molecule agonists of the hypoxia (HIF-1) signaling pathway - cell viability counter screen (AID 1224844; calls by dose curve; further: nearly all actives have a fitted effect of over 50% in size)
Summary of the method: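 In this counter screen, HRE-bla ME-180 cell viability after 17 hrs of compound exposure at 37C was read by CellTiter-Glo luminescence, multiplexed with the beta-lactamase reporter measurement.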

[9] = qHTS assay to identify small molecule antagonists of the estrogen related receptor signaling pathway with the pleiotropic PPARgamma coactivator (PGC) from Tox21 10K library (AID 1224841; call rule not given here; further: series mostly up to about 92 µM; actives are mostly falling curves and most rising ones were filed inactive; nearly all actives have a fitted effect of over 50% in size)
Summary of the method: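 One-Glo luminescence, measured after half an hour at room temperature, quantified reporter output of PGC/ERR cells. These had been plated at 2,000 per well, incubated 6 h, dosed with compounds in DMSO, then kept 18 h at 37 C.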

[10] = qHTS assay to identify small molecule agonists of the estrogen related receptor signaling pathway with the pleiotropic PPARgamma coactivator (PGC) from Tox21 10K library (AID 1224842); further: nearly all actives have a fitted effect of over 15% in size
Summary of the method: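 PGC/ERR reporter cells (NTP line) were seeded 2,000 per well, rested 6 h at 37 C/5% CO2, then pin-dosed with compounds in DMSO for 18 h at 37 C; luciferase read by One-Glo luminescence after 30 min at room temperature.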

Nuclear receptor subfamily 1 group I member 3 (Homo sapiens), sequence (Q14994 whole entry, looked up): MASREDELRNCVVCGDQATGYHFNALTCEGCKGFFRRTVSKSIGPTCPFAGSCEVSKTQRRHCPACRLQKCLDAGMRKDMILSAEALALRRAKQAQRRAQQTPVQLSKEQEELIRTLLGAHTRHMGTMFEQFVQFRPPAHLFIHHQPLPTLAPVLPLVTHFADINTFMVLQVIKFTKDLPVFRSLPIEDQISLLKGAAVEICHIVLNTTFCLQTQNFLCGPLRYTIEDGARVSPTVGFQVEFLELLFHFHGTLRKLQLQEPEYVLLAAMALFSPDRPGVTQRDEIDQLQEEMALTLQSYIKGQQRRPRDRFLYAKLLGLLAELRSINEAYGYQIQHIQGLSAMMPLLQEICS
Luciferin 4-monooxygenase (Photinus pyralis), sequence (P08659 whole entry, looked up): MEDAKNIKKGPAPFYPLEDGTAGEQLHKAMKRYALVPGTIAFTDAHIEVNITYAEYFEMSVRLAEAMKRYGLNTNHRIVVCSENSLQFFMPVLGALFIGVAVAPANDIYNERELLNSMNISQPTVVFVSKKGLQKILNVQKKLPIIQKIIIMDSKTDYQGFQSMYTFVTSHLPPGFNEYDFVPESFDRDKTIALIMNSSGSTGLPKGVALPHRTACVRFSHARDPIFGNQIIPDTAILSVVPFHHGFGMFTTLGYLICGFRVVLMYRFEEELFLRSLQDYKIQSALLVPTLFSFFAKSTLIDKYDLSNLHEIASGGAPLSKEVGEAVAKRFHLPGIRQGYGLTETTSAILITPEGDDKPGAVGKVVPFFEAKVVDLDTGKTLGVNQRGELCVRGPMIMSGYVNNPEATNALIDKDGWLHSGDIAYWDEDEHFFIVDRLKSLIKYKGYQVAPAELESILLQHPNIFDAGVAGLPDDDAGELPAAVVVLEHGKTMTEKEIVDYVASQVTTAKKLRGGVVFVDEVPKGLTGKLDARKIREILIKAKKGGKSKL
Thyrotropin receptor (Homo sapiens), sequence (P16473 whole entry, looked up): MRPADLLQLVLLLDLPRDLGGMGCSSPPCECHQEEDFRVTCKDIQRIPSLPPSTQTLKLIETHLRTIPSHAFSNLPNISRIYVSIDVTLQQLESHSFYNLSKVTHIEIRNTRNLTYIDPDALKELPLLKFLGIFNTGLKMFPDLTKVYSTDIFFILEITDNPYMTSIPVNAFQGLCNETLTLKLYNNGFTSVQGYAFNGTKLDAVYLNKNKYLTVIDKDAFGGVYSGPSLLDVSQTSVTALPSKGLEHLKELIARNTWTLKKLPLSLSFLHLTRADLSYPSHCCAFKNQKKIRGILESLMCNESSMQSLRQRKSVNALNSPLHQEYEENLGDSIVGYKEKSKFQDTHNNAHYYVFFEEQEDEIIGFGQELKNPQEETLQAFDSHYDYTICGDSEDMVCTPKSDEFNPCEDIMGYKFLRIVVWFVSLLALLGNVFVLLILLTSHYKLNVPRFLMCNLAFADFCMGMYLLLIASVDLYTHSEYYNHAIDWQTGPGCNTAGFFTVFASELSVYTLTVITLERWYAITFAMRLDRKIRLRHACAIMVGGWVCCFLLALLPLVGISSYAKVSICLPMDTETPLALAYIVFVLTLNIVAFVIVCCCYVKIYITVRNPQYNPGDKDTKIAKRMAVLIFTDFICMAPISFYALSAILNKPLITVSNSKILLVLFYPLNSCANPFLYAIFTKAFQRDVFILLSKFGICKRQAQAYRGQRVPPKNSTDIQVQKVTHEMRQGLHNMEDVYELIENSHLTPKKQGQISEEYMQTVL

In the case of `CN(C)C(=O)Oc1cccc([N+](C)(C)C)c1`, the Potency [1] is reported as “inactive”, the outcome [2] is reported as “inactive” and the outcome [3] is reported as “inactive”. For the same compound, the Potency [4] was “inactive”, the Potency [5] was “inactive” and the outcome [6] was “inactive”. The Potency [7] was “inactive” and the Potency [8] was “inactive”.

In the case of `O=C(O)Cc1csc(-c2ccc(Cl)cc2)n1`, the Potency [1] is reported as “inactive”, the outcome [2] is reported as “inactive” and the outcome [3] is reported as “inactive”. For the same compound, the Potency [4] was “inactive”, the Potency [5] was “inactive” and the outcome [6] was “inactive”. The Potency [7] was “inactive” and the Potency [8] was “inactive”.

For `O=S(=O)(O)c1cc(O)c(O)c(S(=O)(=O)O)c1`, the Potency [1] was “inactive”, the outcome [2] was “inactive” and the outcome [3] was “inactive”. For the same compound, the Potency [4] was “inactive”, the Potency [5] was “inactive” and the outcome [6] was “inactive”. For the same compound, the Potency [8] was “inactive”.

With `CCOc1ccc2nc(S(N)(=O)=O)sc2c1` the Potency [1] was 34.7 µM (active), the outcome [2] was “inactive” and the outcome [3] was “inactive”. For the same compound, the Potency [4] was “inactive”, the Potency [5] was 7.5 µM (active) and the outcome [6] was “inactive”. The Potency [7] was “inactive” and the Potency [8] was “inactive”.

With `NC(=O)Cc1cccc2ccccc12` the Potency [1] was “inactive”, the outcome [2] was “inactive” and the outcome [3] was “inactive”. The Potency [4] was “inactive”, the Potency [5] was “inactive” and the outcome [6] was “inactive”. The Potency [7] was “inactive”.

Work on `CCCCCCCCCCOc1cc2c(=O)c(C(=O)OCC)c[nH]c2cc1OCC` yielded an activity change, negative = inhibition [1] of -1.76% [at 10.5 µM], a viability change, negative = cytotoxic [2] of 4.44% [at 8.39 µM] and an activity change, negative = cytotoxicity [3] of 5.07% [at 8.39 µM]. The activity, negative = inhibition [4] was 5.74% [at 8.39 µM], the activation [5] was -0.235% [at 8.39 µM] and the viability change, negative = cytotoxic [6] was 9.28% [at 8.39 µM]. For the same compound, the activation [7] was -0.126% [at 8.39 µM] and the activity change, negative = cytotoxicity [8] was 1.84% [at 6.97 µM].

With `CC(=O)Nc1ccc(OCC(O)CNC(C)C)cc1` (stereo not drawn) the Potency [1] was “inactive”, the outcome [2] was “inactive” and the outcome [3] was “inactive”. The Potency [4] was “inactive”, the Potency [5] was “inactive” and the outcome [6] was “inactive”. For the same compound, the Potency [7] was “inactive”.

For `CNCC(O)c1ccc(O)c(O)c1` (stereo not drawn), the Potency [1] was “inactive”, the outcome [2] was “inactive” and the outcome [3] was “inactive”. The Potency [4] was “inactive”, the Potency [5] was “inactive” and the outcome [6] was “inactive”. For the same compound, the Potency [7] was 2.98 µM (active) and the Potency [8] was “inactive”.

For `O=C(c1ccccc1)C1(O)CCCCC1`, the Potency [1] was “inactive”, the outcome [2] was “inactive” and the outcome [3] was “inactive”. For the same compound, the Potency [4] was “inactive”, the Potency [5] was “inactive” and the outcome [6] was “inactive”. The Potency [7] was “inactive” and the Potency [8] was “inactive”.

For `CC/C=C\CCOC(C)OCC` (stereo not drawn), the Potency [1] was “inactive”, the outcome [2] was “inactive” and the outcome [3] was “inactive”. For the same compound, the Potency [4] was “inactive”, the Potency [5] was “inactive” and the outcome [6] was “inactive”. For the same compound, the Potency [7] was “inactive” and the Potency [8] was “inactive”.

With `COc1ccnc(CS(=O)c2nc3cc(OC(F)F)ccc3[nH]2)c1OC` (stereo not drawn) the Potency [1] was “inactive”, the outcome [2] was “inactive” and the outcome [3] was “inactive”. The Potency [4] was “inactive”, the Potency [5] was “inactive” and the outcome [6] was “inactive”. For the same compound, the Potency [7] was “inactive” and the Potency [8] was “inactive”.

For `CCCCN(CCC(=O)OCC)C(C)=O`, the Potency [1] was “inactive”, the outcome [2] was “inactive” and the outcome [3] was “inactive”. The Potency [4] was “inactive”, the Potency [5] was “inactive” and the outcome [6] was “inactive”. For the same compound, the Potency [7] was “inactive”.

With `C=CCOCC(O)CO` (stereo not drawn) the Potency [1] was “inactive”, the outcome [2] was “inactive” and the outcome [3] was “inactive”. For the same compound, the Potency [4] was “inactive”, the Potency [5] was “inactive” and the outcome [6] was “inactive”. For the same compound, the Potency [7] was “inactive” and the Potency [8] was “inactive”.

In the case of `CC(C)CC(C)(N)C#N` (stereo not drawn), the Potency [1] is reported as “inactive”, the outcome [2] is reported as “inactive” and the outcome [3] is reported as “inactive”. For the same compound, the Potency [4] was “inactive”, the Potency [5] was “inactive” and the outcome [6] was “inactive”. The Potency [8] was “inactive”.

For `CC(CC=O)CC(C)(C)C` (stereo not drawn), the Potency [1] was “inactive”, the outcome [2] was “inactive” and the outcome [3] was “inactive”. The Potency [4] was “inactive”, the Potency [5] was “inactive” and the outcome [6] was “inactive”. The Potency [7] was “inactive” and the Potency [8] was “inactive”.

For `CC(=O)c1cnccn1`, the Potency [1] was “inactive”, the outcome [2] was “inactive” and the outcome [3] was “inactive”. For the same compound, the Potency [4] was “inactive”, the Potency [5] was “inactive” and the outcome [6] was “inactive”. The Potency [7] was “inactive” and the Potency [8] was “inactive”.

With `Nc1ccn([C@@H]2O[C@H](CO)[C@@H](O)C2(F)F)c(=O)n1` the Potency [1] was “inactive”, the outcome [2] was “inactive” and the outcome [3] was “inactive”. For the same compound, the Potency [4] was 0.596 µM (active), the Potency [5] was “inactive” and the outcome [6] was “inactive”. For the same compound, the Potency [7] was “inactive” and the Potency [8] was “inactive”.

In the case of `C1CCC2(CCCCO2)OC1`, the Potency [1] is reported as “inactive”, the outcome [2] is reported as “inactive” and the outcome [3] is reported as “inactive”. For the same compound, the Potency [4] was “inactive”, the Potency [5] was “inactive” and the outcome [6] was “inactive”. The Potency [7] was “inactive” and the Potency [8] was “inactive”.

With `CCN(C=O)CC` the Potency [1] was “inactive”, the outcome [2] was “inactive” and the outcome [3] was “inactive”. For the same compound, the Potency [4] was “inactive”, the Potency [5] was “inactive” and the outcome [6] was “inactive”. The Potency [7] was “inactive”.

In the case of `Cc1ncc(COP(=O)(O)O)c(C=O)c1O`, the Potency [1] is reported as “inactive”, the outcome [2] is reported as “inactive” and the outcome [3] is reported as “inactive”. For the same compound, the Potency [4] was “inactive”, the Potency [5] was “inactive” and the outcome [6] was “inactive”. The Potency [7] was “inactive” and the Potency [8] was “inactive”.

In the case of `O=C1c2ccccc2C(=O)c2cc(O)ccc21`, the Potency [1] is reported as 28.3 µM (active), the outcome [2] is reported as “inactive” and the outcome [3] is reported as “inactive”. For the same compound, the Potency [4] was “inactive”, the Potency [5] was 54.5 µM (active) and the outcome [6] was “inactive”. For the same compound, the Potency [7] was “inactive” and the Potency [8] was “inactive”.

In the case of `C=C[Si](OC(C)=O)(OC(C)=O)OC(C)=O`, the Potency [1] is reported as “inactive”, the outcome [2] is reported as “inactive” and the outcome [3] is reported as “inactive”. For the same compound, the Potency [4] was “inactive”, the Potency [5] was “inactive” and the outcome [6] was “inactive”. For the same compound, the Potency [8] was “inactive”.

In the case of `CCOC(=O)c1cnc2c(cnn2CC)c1NN=C(C)C`, the Potency [1] is reported as “inactive”, the outcome [2] is reported as “inactive” and the outcome [3] is reported as “inactive”. For the same compound, the Potency [4] was “inactive”, the Potency [5] was “inactive” and the outcome [6] was “inactive”. The Potency [8] was “inactive”.

With `CCOC(=O)C(=O)CCCCCCl` the Potency [1] was “inactive”, the outcome [2] was “inactive” and the outcome [3] was “inactive”. The Potency [4] was “inactive”, the Potency [5] was “inactive” and the outcome [6] was “inactive”. For the same compound, the Potency [7] was “inactive”.

For `CC[N+](CC)(CC)CCOc1cccc(OCC[N+](CC)(CC)CC)c1OCC[N+](CC)(CC)CC`, the Potency [1] was “inactive”, the outcome [2] was “inactive” and the outcome [3] was “inactive”. The Potency [4] was “inactive”, the Potency [5] was “inactive” and the outcome [6] was “inactive”. For the same compound, the Potency [7] was “inactive” and the Potency [8] was “inactive”.

For `CC1=NS(=O)(=O)c2cc(Cl)ccc2N1`, the Potency [1] was “inactive”, the outcome [2] was “inactive” and the outcome [3] was “inactive”. The Potency [4] was “inactive”, the Potency [5] was “inactive” and the Potency [7] was “inactive”. The Potency [8] was “inactive”.

In the case of `CCCCCC(=O)OCCc1ccccc1`, the Potency [1] is reported as 15.9 µM (active), the outcome [2] is reported as “inactive” and the outcome [3] is reported as “inactive”. The Potency [4] was “inactive”, the Potency [5] was “inactive” and the Potency [9] was “inactive”. The Potency [10] was “inactive”, the Potency [7] was “inactive” and the Potency [8] was “inactive”.

For `CCCCS(=O)(=O)N[C@@H](Cc1ccc(OCCCCC2CCNCC2)cc1)C(=O)O`, the Potency [1] was “inactive”, the outcome [2] was “inactive” and the outcome [3] was “inactive”. The outcome [6] was “inactive”, the Potency [7] was “inactive” and the Potency [8] was “inactive”.
